Hits are enriched below; roughly 11% of the tested compounds scored in any of these assays.
ALDH1A1 block: inhibitors of human aldehyde dehydrogenase 1A1. Potency, µM (doses to about 75.3 µM), for the others: at the highest dose activity, negative = inhibition, usual class: inhibitors. 220,000 compounds, 7.3% hits. AID 1030. P00352. Purified ALDH1A1, NADH fluorescence, propionaldehyde substrate;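 note: potency is the fitted concentration of half-maximal effect; plate controls were no enzyme wells and a reference inhibitor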
Target sequence (P00352 whole entry, looked up): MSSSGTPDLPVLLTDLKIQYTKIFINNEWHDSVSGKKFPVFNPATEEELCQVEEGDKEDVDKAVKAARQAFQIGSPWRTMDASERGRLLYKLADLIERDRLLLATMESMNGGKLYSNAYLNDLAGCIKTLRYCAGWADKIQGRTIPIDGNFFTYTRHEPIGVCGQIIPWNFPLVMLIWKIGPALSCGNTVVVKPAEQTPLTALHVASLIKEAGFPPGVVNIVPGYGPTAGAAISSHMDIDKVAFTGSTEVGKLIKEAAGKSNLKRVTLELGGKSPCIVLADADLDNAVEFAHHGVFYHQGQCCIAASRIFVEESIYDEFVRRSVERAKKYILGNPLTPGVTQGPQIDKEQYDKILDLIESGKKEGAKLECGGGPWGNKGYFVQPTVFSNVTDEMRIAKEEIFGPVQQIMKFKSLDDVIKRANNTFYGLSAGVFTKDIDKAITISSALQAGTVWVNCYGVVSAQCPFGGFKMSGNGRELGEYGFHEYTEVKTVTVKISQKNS
IMPase Li cell: cell-permeable IMPase inhibitors with lithium potentiation; CHO-M1 cells, IP1 TR-FRET (IP-One), carbachol + lithium; Potency, µM (highest dose often 59.4 µM), inactives show top-dose activity, negative = IMPase inhibition, most hits filed as inhibitors; 210,000 compounds, 0.35% hits; AID 1457; active = well fitted curve in the direction sought with a large enough effect; inconclusive = small, poorly fitted or top-dose-only effect, or another doubt; inactive = no such curve, though single readings can be large; an effect the other way counts as inactive or inconclusive;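 note: IP1 builds up when IMPase is blocked and the TR-FRET signal falls; potency is the fitted concentration of half-maximal effect; plate controls were basal vehicle for no effect and high inhibitor control for full effect; nearly all actives have a fitted effect of over 50% in size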
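Concentration–response in CHO-M1 cells, lithium-potentiated; 30 min at 37C. IP1 detected by competitive TR-FRET after 10 min lysis at RT. Hill-fitted AC50.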
HPGD inh: HPGD (human) dehydrogenase inhibition; purified HPGD, NADH fluorescence kinetic, PGE2 substrate; 150,000 compounds, 4.3% hits; AID 894; Potency, µM, for the others: at the top dose activity change, negative = inhibition, most hits filed as inhibitors; note: potency is the fitted concentration of half-maximal effect
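20 nM HPGD preincubated 15 min at room temperature with compound in 50 mM Tris-HCl pH 8, 0.01% Tween 20. Started with 1 mM NAD+ and 30 uM prostaglandin E2; NADH fluorescence (360/450 nm) read 5 times over 30-s intervals, last minus first.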
PNC assembly inh: perinucleolar compartment assembly inhibition | AID 2417 | 140,000 compounds, 3.1% hits | PC3M PTB-GFP, PNC prevalence imaging, 16 h; active compounds read low | activity change (PNC), negative = inhibition, % at 10 µM;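 active = readout at or below -70, meaning at least 70% loss of cells showing the perinucleolar compartment, a nuclear body marking cancer cells; inconclusive = readout between -30 and a set limit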;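 note: plate controls were DMSO wells for no effect and camptothecin positive control wells for full effect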
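PC3M cells stably expressing PTB-GFP, 750–1000 cells/well, treated 16 h at 37 °C with compound (23 nl of library stock), in duplicate. After paraformaldehyde fixation and Hoechst stain, imaged at 20x; PNC prevalence scored by image analysis.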
IMPase inh: IMPase inhibition in cells; P97697; CHO-M1 cells, IP1 accumulation, HTRF TR-FRET ratio; inhibition (IP1 accumulation), % at 46.1 µM; 120,000 tested, under 10 active; AID 901; active = well fitted curve in the direction sought with a large enough effect in the signal ratio, not every such curve was filed as active; inconclusive = small, poorly fitted or top-dose-only effect, or a change in a side signal; inactive = no such curve, though single readings can be large or run the other way; the % refers to the signal ratio;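 note: cells stimulated with carbachol in lithium chloride buffer; plate controls were DMSO basal wells for no effect and reference inhibitor wells for full effect; higher means more IMPase inhibition seen as more IP1 and lower FRET ratio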
Target sequence (P97697 whole entry, looked up): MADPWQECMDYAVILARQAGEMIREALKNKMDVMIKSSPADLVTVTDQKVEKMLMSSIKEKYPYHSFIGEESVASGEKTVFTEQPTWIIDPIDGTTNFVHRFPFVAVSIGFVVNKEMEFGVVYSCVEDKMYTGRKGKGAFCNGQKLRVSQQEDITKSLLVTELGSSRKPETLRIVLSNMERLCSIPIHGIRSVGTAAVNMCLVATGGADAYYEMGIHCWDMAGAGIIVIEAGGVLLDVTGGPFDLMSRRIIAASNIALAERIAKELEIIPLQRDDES
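CHO-M1, 2000 cells/well, cultured 16–30 h; cpd up to 46 uM; carbachol (50 uM solution, stimulation buffer w/ 50 mM LiCl, pH 7.4), 30 min 37C; IP-One TR-FRET, 10 min RT; Ex 320/Em 665, 620; Hill-fit AC50.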
ALOX12 inhib: 12-hLO (ALOX12) enzyme inhibition | P18054 | purified 12-hLO, xylenol orange hydroperoxide absorbance | Potency, µM (highest dose often 57.1 µM), for the others: at the top dose activity change, negative = inhibition, actives largely listed as inhibitors | 150,000 compounds, 0.12% hits; active = well fitted curve in the direction sought with a large enough effect; inconclusive = small, poorly fitted or top-dose-only effect, or another doubt; inactive = no such curve, though single readings can be large; an effect the other way counts as inactive or inconclusive; note: potency is the fitted concentration of half-maximal effect; nearly all actives have a fitted effect of over 55% in size
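Hydroperoxide formation by human 12-lipoxygenase from 40 uM arachidonic acid was followed colorimetrically via ferric-xylenol orange complex, using the 573/405 nm absorbance ratio. Enzyme concentration was 150 nM, with 30 min reaction at room temperature.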
The depositor's hits bear a star; ? = inconclusive; . = no result given; [ ] = remark or other dose. Unless noted, calls come from the whole dose curve; as a rule, active = well fitted inhibition curve with a large enough effect (not every such curve was filed as active); inconclusive = small, poorly fitted or top-dose-only effect, or another doubt; inactive = no such curve, though single readings can be large or run the other way. Unless noted, % is set by controls: 0 for no effect and ±100 for the full control effect.

SMILES	ALDH1A1 block	IMPase Li cell	HPGD inh	PNC assembly inh	IMPase inh	ALOX12 inhib
O=[N+]([O-])c1ccc(-c2nnc(CNC3CCCC3)o2)cc1	?	-4%	.	.	.	.
O=c1c(O)c(-c2ccc(O)c(O)c2)oc2c(OC3OC(CO)C(O)C(O)C3O)c(O)cc(O)c12 (configuration not stated)	?	20%	28µM*	.	.	-6%
NC(=O)SCC(=O)Nc1ccc2ncccc2c1	?	-3%	-11%	.	.	-2%[11.4 µM]
Cn1ccnc1SCC(=O)Nc1nc2ccccc2s1	-8%	-3%	.	.	.	.
O=c1cc(-c2ccccc2Cl)oc2ccc([N+](=O)[O-])c(O)c12	14%	4%	11µM*	43	.	-12%[0.00818 µM]
CC1CCc2c(sc(NC(=O)Cn3nc(C(F)(F)F)c4c3CCCCC4)c2C#N)C1 (configuration not stated)	25µM*	2%[38.3 µM]	35µM*	32	6	-1%
Cc1cccc(CNc2cc(-c3ccc(C(=O)N(C)C)cc3)ncn2)c1	?	-4%	?	.	.	-3%
Cc1cc(-c2n[nH]c(=S)n2/N=C/c2ccc(Cl)c([N+](=O)[O-])c2)n[nH]1	14µM*	-25%	7.9µM*	1	.	-3%
CCc1cc(=O)oc2cc(C)c(CN3CCCC(C)C3)c(O)c12 (configuration not stated)	?	12%[38.3 µM]	-8%	30	-6	?
O=C(CSc1ccc(-c2cccnc2)nn1)N1CCCCCC1	-11%	7%	.	.	.	.
CC1(C)C(=O)C2(CCCCC2)C(=O)OC1c1cccn1-c1ccc([N+](=O)[O-])cc1 (configuration not stated)	5%	10%	-7%	-87*	4	-5%
CC1CCCN(C(=O)CCCn2c(=S)[nH]c3ccccc3c2=O)C1 (configuration not stated)	18µM*	28%[38.3 µM]	7.9µM*	?	-2	0%
COc1cc(/C=N/Nc2nc(N3CCCC3)nc(N3CCCC3)n2)ccc1O	5%	31%[38.3 µM]	?	?	13	-6%
CC1(C)CC(=O)c2cnc(N3CCc4ccccc4C3)nc2C1	?	7%[38.3 µM]	-21%	8	2	1%
CNC(=O)/C(C#N)=C/c1c(N2CC(C)OC(C)C2)nc2ccccn2c1=O (configuration not stated)	-3%	-7%	?	18	.	0%
[O-]/C(=C(\C(=S)NCc1ccccc1)[n+]1ccccc1)c1ccc(Cl)cc1	8.9µM*	7%	.	.	.	.
COC(=O)C/C=C\[C@@H](C)[C@@H]1C=C[C@H](OC(C)=O)[C@H](COC(C)=O)O1	-9%[13.5 µM]	.	.	.	.	.
Cc1ccc(SC(=O)COc2ccccc2C)cc1	6%	28%[38.3 µM]	-20%	-112*	2	-3%
Cc1ccc(C(=O)C(NC(=O)c2ccco2)N2CCOCC2)cc1 (configuration not stated)	28µM*	2%[38.3 µM]	-17%	?	14	1%
COc1cc(/C=C/c2nc3ccccc3s2)cc(OC)c1O	?	-18%	.	.	.	.
c1ccc(CCNc2c3c(nc4ncnn24)CCC3)cc1	3.5µM*	-6%[38.3 µM]	18µM*	14	-4	-6%
COc1cccc(-c2ccc3ncnc(N4CCN(C)CC4)c3c2)c1	30%	4%	.	.	.	.
O=C(O)CCNc1ccccc1C(=O)O	?	-8%	?	.	.	-6%[11.4 µM]
O=C(COC(=O)c1ccc(Br)cc1)NCCC1=CCCCC1	4%	-2%	.	.	.	.
CCOC(=O)C1CCN(C(=O)c2ccc(Br)o2)CC1	3.2µM*	26%[38.3 µM]	-13%	-6	0	0%
SMILES	ALDH1A1 block	IMPase Li cell	HPGD inh	PNC assembly inh	IMPase inh	ALOX12 inhib
CCn1c(CC(=O)Nc2cccc(Cl)c2Cl)nnc1SCCOc1ccc(OC)cc1	14µM*	1%[38.3 µM]	-5%	8	1	-1%
O=C(Nc1ccc(F)c([N+](=O)[O-])c1)C(=O)c1c(O)[nH]c2ccccc12	13µM*	-1%	.	.	.	.
COCc1c(C(=O)NC2CCCCCC2)oc2ccccc12	11µM*	7%	.	.	.	.
CN1CCN(C(=O)C2=C[C@@H](c3ccccc3)C[C@@H](OCc3ccc(CO)cc3)O2)CC1	13µM*	5%	.	.	.	.
O=C1NC(c2ccccc2)C(C(=O)c2cccs2)C(O)(C(F)(F)F)N1 (configuration not stated)	?	-7%[38.3 µM]	-1%	27	-12	-2%
COc1cc(OC)c(NC(=O)Cn2cccc2)cc1Cl	-11%	-5%[38.3 µM]	-7%	-25	17	5%
COc1cc(NS(=O)(=O)c2ccc(Cl)cc2)c(C(=O)O)cc1OC	?	7%	-14%	29	.	0%
CCOc1ccc(-n2nnc3c(=O)n(C/C=C/c4ccccc4)cnc32)cc1	1%	9%[38.3 µM]	-19%	-89*	1	5%
COCCNc1nc(-c2ccccc2OC)nc2ccccc12	?	5%	.	.	.	.
CCOC(=O)c1c(NC(=O)CSc2nnc(-c3ccco3)o2)sc(C)c1C	8.9µM*	22%[38.3 µM]	-22%	110	7	-2%
Cc1ccccc1NC(=O)C1CCN(C(=O)c2ccc(F)cc2)CC1	.	.	.	.	0	.
Cc1ccc(C(=O)NCC(C)(C)N2CCOCC2)s1	0%	23%[38.3 µM]	2%	4	-7	-4%
O=C1/C(=C/c2ccc(F)cc2)SC(=S)N1Nc1ncc(C(F)(F)F)cc1Cl	?	53%[38.3 µM]	-25%	39	-1	-9%
Cc1nc(NCC2CCCO2)c2nnn(Cc3ccccc3Cl)c2n1 (configuration not stated)	-15%	-3%[38.3 µM]	-8%	-12	9	-5%
COCCn1c(=O)c(-c2ccc(OC)cc2)nc2cnc(Oc3ccccc3)nc21	?	1%	?	.	.	1%
COc1ccccc1CNC(=O)CSc1ccc(Br)cc1	-19%	14%	28µM*	-22	.	-1%
CCC(C)c1ccc(O)c(NC(=O)c2cccnc2)c1 (configuration not stated)	11µM*	10µM*	-10%	-11	0	3%
COc1cc(C=O)ccc1OS(=O)(=O)c1ccccc1[N+](=O)[O-]	8.9µM*	0%	18µM*	22	.	-4%
CC(NC(=O)Cn1cnc([N+](=O)[O-])n1)c1ccccc1 (configuration not stated)	2%	5%[38.3 µM]	4%	22	-5	2%
COCCNC(C(=O)Nc1cc(Cl)cc(Cl)c1)c1ccccc1 (configuration not stated)	14µM*	17%[38.3 µM]	-10%	-9	2	-7%
Cc1cccc(N=Nc2c(C)nn(-c3ccccc3)c2N)c1C	-10%	13%	16µM*	-134*	.	-27%
COCCOC(=O)C1=C(C)NC(=O)NC1/C=C/c1ccccc1 (configuration not stated)	-3%	8%	-8%	32	.	-2%
Cc1ccccc1OCCN1CCC(Cc2ccccc2)CC1	-20%	17%	.	.	.	.
c1coc(-c2nnc3sc(-c4cccs4)nn23)c1	20µM*	1%[38.3 µM]	-13%	?	?	-7%
O=C(NN=C1CCCC1)c1[nH]c2ccc(Br)cc2c1-c1ccccc1	18µM*	.	.	.	.	.
